Experimental data: the supplement of paper PMC6555819

How the values were obtained:
Test in all cases: PBM binding z-score (relative to random genomic background probes); higher = stronger binding; sequences stand for … in GC…GCGATTGACAGCGTAGAATGAAGG
[1] = tested on: PPARg:RXRa DBDmut IVT, anti-RXR (DBD mutation: RXRa K156A/R161A, NR concentration 270 nM, RXRa partner concentration 90 nM)
In short: (§1)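 The probes on custom Agilent 4×180K protein-binding microarrays were double-stranded, with 34-nt variable regions bearing direct-repeat seeds, single-nucleotide variants, half-site ablations and random human genomic background sequences. Incubation lasted 1 h with ligand-free nuclear receptor dimers in PBS pH 7.4, 2% milk, 0.02% Triton X-100, 1 mM DTT, 0.2 mg/mL BSA and 0.4 mg/ml salmon testes DNA. Antibodies against each partner (one per run) detected bound dimers, and fluorescence scans were regression-normalized. Binding z-scores take the random background probes as reference.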

[2] = tested on: PPARg:RXRa IVT, anti-PPARg (NR concentration 270 nM, RXRa partner concentration 90 nM)
In short: as §1

[3] = tested on: PPARg DBDmut:RXRa IVT, anti-PPARg (DBD mutation: PPARg1 K132A/R137A, NR concentration 270 nM, RXRa partner concentration 90 nM)
In short: as §1

[4] = tested on: PPARg DBDmut IVT, anti-PPARg (DBD mutation: PPARg1 K132A/R137A, NR concentration 270 nM)
In short: as §1

[5] = tested on: PPARg homodimer (NR concentration 180 nM)
In short: as §1

[6] = tested on: PXR:RXRa (NR concentration 270 nM, RXRa partner concentration 90 nM)
In short: as §1

[7] = tested on: PXR homodimer (NR concentration 270 nM)
In short: as §1

[8] = tested on: RARa:RXR (NR concentration 270 nM, RXRa partner concentration 90 nM)
In short: as §1

[9] = tested on: RARa homodimer (NR concentration 270 nM)
In short: as §1

[10] = tested on: RARb:RXRa (NR concentration 270 nM, RXRa partner concentration 90 nM)
In short: as §1

Row | Sequence | PBM binding z-score [1] | PBM binding z-score [2] | PBM binding z-score [3] | PBM binding z-score [4] | PBM binding z-score [5] | PBM binding z-score [6] | PBM binding z-score [7] | PBM binding z-score [8] | PBM binding z-score [9] | PBM binding z-score [10]
1 | CTCGAAAGGCCGGTTGAGGTGAGTATACGGATAA | -0.491 | -0.359 | -0.611 | -0.528 | -1.35 | -0.133 | -0.38 | 1.91 | -1.14 | 0.703
2 | AGAATGAGGTTATTAAGAGCAGGGAATTGCGGTC | 2.93 | 2.39 | 0.24 | -0.178 | 0.998 | 1.08 | 0.932 | 1.42 | 0.134 | 1.47
3 | CCAGACAGGTGAGAAGGTAACGCAGCCTCGATTA | 1.37 | 0.83 | -0.151 | -0.199 | 0.904 | 0.0317 | 0.012 | 0.312 | 0.438 | 0.806
4 | AGAATGAGGTTTTTAAGATCAGGGAATTGCGGTC | 0.514 | 0.257 | 0.355 | -0.0253 | -0.582 | -0.38 | -0.508 | -0.216 | 0.273 | 0.0304
5 | ACTATTAGTAGACTTAGGGCAACCGATACGACGC | 0.187 | 0.601 | 0.838 | 1.02 | 0.603 | 0.0648 | 0.218 | 0.0539 | 0.917 | 0.609
6 | CCGACTGGGGCATAAGGTTACGATAAGCCAGCCC | 2.87 | 3.37 | -0.323 | -1.04 | 1.02 | 0.614 | -0.423 | 1.66 | -0.594 | 1.77
7 | CAAACTAGGTCGCAGAGGTCAAAGTCCGTGCGTA | 6.57 | 7.05 | 2.76 | 1.62 | 3.69 | 6.55 | 7.19 | 7.01 | 1.48 | 4.5
8 | GATACAGGGTTAGCTAGAGGCCAGAGTATGGAAA | -0.257 | 0.231 | -0.237 | -1.22 | 0.107 | 0.293 | -0.052 | 0.625 | -0.595 | 1.07
9 | ATCGAAAGGTCGAATGTGAGTATACCCACCCGAA | 0.065 | 1.47 | 1.15 | 0.649 | 1.56 | 2.5 | 0.558 | 2.9 | 0.346 | 3.72
10 | AGAATGAGGTTATTAAGATCGGGGAATTGCGGTC | 2.65 | 2.39 | 0.666 | -0.0579 | 0.639 | 1.23 | 0.366 | 1.26 | 0.527 | 1.37
11 | CAAACTAGGTCACAGCGGTCAAAGTCCGTGCGTA | 8.22 | 8.97 | 2.1 | 1.7 | 2.78 | 3.32 | 1.36 | 3.58 | 1.2 | 4.58
12 | TCGAGTAGGTTACCCATGGGGCATTCAGCTTTCT | 2.81 | 2.66 | -0.222 | -0.778 | -0.0262 | 0.0585 | -0.728 | 0.457 | -0.95 | 0.891
13 | TCATATAGGTAAATGCAAGGTGAAAGTCCGATCT | 4.1 | 3 | 0.862 | 1.12 | 1.16 | 1.03 | 0.736 | 1.86 | 0.975 | 1.19
14 | TCTTGTAGATCAAAGGTTAATAAAGCCGAAGCCT | 2.46 | 3.56 | 0.977 | 1.2 | 1.25 | 1.62 | 0.19 | 2.43 | 1.02 | 1.64
15 | AGTCAAAGCTCATCTAGGTAACGTAAGATATGCT | 0.59 | 1.71 | 0.357 | 0.493 | -0.497 | -0.42 | -0.351 | -0.0294 | -0.0154 | -0.0836
16 | TCTTGTTGGTCACGGAGGTCACACACGACGGGTA | 2.92 | 4.57 | 2.15 | 2.59 | 4.65 | 5 | 2.43 | 5.34 | 3.1 | 4.17
17 | CCTATTAGTTGACCATAAGGGCTACCGAAGCTCG | 0.457 | 0.104 | 0.267 | 0.311 | 1.99 | 0.0462 | 0.632 | 0.373 | 1.97 | 0.623
18 | ACTAGCAGTCCAAGGGTCACTCAAGATTAGTCCG | -0.304 | 1.77 | 0.198 | -0.0845 | 1.69 | 3.03 | 0.168 | 3.39 | -0.132 | 3.35
19 | CATGCAGGGTCAGCTAGGCCAGAGTAGGGACGGC | 0.734 | 1.98 | 0.517 | -0.095 | 0.728 | 2.2 | -0.234 | 3.27 | -0.247 | 4.14

Row | Sequence | PBM binding z-score [1] | PBM binding z-score [2] | PBM binding z-score [3] | PBM binding z-score [4] | PBM binding z-score [5] | PBM binding z-score [6] | PBM binding z-score [7] | PBM binding z-score [8] | PBM binding z-score [9] | PBM binding z-score [10]
20 | TCTATTAGTTGATTAAGGCAACCGAAACAGCGGA | 2.31 | 0.341 | 1.4 | 0.689 | 0.977 | 0.454 | 0.378 | 0.873 | 1.34 | 0.0773
21 | CCTTACGGGTCAAGGTTATAGTACGGGTGGTACG | 1.4 | 3.68 | 0.554 | -0.326 | 2.79 | 3.75 | 0.673 | 4.68 | 1.47 | 4.18
22 | TCTTGTTGGTCAAAGGTCACACACTCGAAATGCG | 3.64 | 5.98 | 1.27 | 1.91 | 4.88 | 5.9 | 1.75 | 7.15 | 3.44 | 5.25
23 | TCTAGGAGGACACGAAAGGTCAGAGCTCGACATC | 2.31 | 2.52 | 0.115 | -0.502 | 2.04 | 4.08 | 0.408 | 4.32 | 1.42 | 4.35
24 | ATACCAAGGTGATCGTGAGGTCGTTGATACTAAC | 0.604 | 1.28 | 0.214 | 0.382 | 1.03 | 2.86 | 1.53 | 1.82 | 0.745 | 1.42
25 | ATACCTAGGTGATCGTGAGGTCGTTGATACTAAC | 1.24 | 1.46 | 0.324 | 0.924 | 0.783 | 2.64 | 2 | 2.04 | 0.311 | 1.09
26 | CATCCAAGGTCAAGGTCAGTGAAAGAGACTCGAA | 3.78 | 5.22 | 1.93 | 0.636 | 4.53 | 4.84 | 1.77 | 5.12 | 1.98 | 5.77
27 | TCTCGGAGGACACGAAGATCAGAGCTTTCCAGAG | 1.06 | -0.251 | -1.11 | -0.408 | -0.646 | -0.151 | -0.592 | 0.08 | -0.514 | 1.21
28 | GATACAGGGTCACCTAGAGGCCAGAGTATGGAAA | 2.73 | 4.97 | 2.46 | 1.14 | 3.21 | 4.54 | 0.0767 | 6.04 | 0.306 | 4.56
29 | TCTAGTTGGTCAACGGTCACACACTCGAAATGCG | 2.4 | 2.99 | 0.499 | 0.932 | 1.48 | 0.697 | 0.127 | 0.78 | 1.23 | 2.31
30 | GCTTACGGGGCAAAGGTTATAGCATGAATAGAAT | 3.33 | 4.27 | 0.825 | 1.35 | 2.67 | 2.99 | 0.0717 | 4.63 | 0.155 | 2.32
31 | ACAGACAGGTGAGTGAAGGTAACACAGCTGGACG | 0.662 | 0.632 | 0.226 | -0.221 | 0.391 | -0.00194 | 0.205 | 0.574 | 0.248 | 0.597
32 | TATACAGGGTCAAAGGCCTGAGTACGAATGTCGA | 2.08 | 4.32 | 3.81 | 3.06 | 4.01 | 3.86 | 0.321 | 5.15 | 1.29 | 4.2
33 | TCTTGTAGATCAGCAGGTTTAGAAAGCTGGCCAA | 1.21 | -0.135 | -0.815 | -0.0639 | -0.866 | -0.251 | -0.893 | -0.334 | -0.74 | -0.387
34 | CTGACTGGGGCAAGGTTACCATAACGCACAGCCA | 4.8 | 5.05 | 0.266 | 0.0884 | 0.436 | 0.519 | 0.00598 | 0.987 | 0.104 | 1.86
35 | ATCTCTAGGTAAAGGTAGTTCAGTGAATGCAAAT | 2.73 | 2.3 | 0.954 | 1.19 | 1.25 | 1.15 | 0.822 | 0.523 | 1.7 | 0.628
36 | ATCTCTAGGTAAAGATAGTTCGGTGAATGCAAAT | 2.2 | 1.58 | 0.574 | 0.789 | 0.784 | 0.102 | 0.511 | 0.121 | 0.697 | 0.0855
37 | GCGACTGGGGCAAAGCAGGTTACCATGAGGTTGG | 4.46 | 3.79 | -0.666 | -1.4 | 0.0533 | 0.378 | -0.61 | 0.383 | -0.939 | 0.981
38 | CAAACTAGGTCACCGGAAGGTCAAAGTGCGCATG | 8.63 | 8.94 | 1.75 | 1.74 | 7.29 | 6.12 | 1.81 | 7.59 | 2.46 | 5.39
